Laboratory results: PubChem BioAssay (Tox21)
Inconclusive results are not listed. A call without a number means that no potency is given here. Activity calls are given as the source filed them. Calls come from the whole dose curve; as a rule, active = well fitted activation curve with a large enough effect in the repeat runs; inconclusive = weak or mixed curves; inactive = no such curve, though single readings can be large or run the other way.

Assay: qHTS assay for small molecules that induce genotoxicity in human embryonic kidney cells expressing luciferase-tagged ATAD5 (AID 651632); note: nearly all actives have a fitted effect of over 15% in size
Settings: HEK293T ATAD5-luciferase induction, 16 h; series mostly up to 83.3 µM
Source text: U.S. Tox21 Program National Center for Advancing Translational Sciences [NCATS] NIH Chemical Genomics Center [NCGC] U.S. Environmental Protection Agency [EPA] National Institutes of Environmental Health Sciences [NIEHS] National Toxicology Program [NTP] U.S. Food and Drug Administration [FDA] Tox21 Assay Overview: As cancer cells divide rapidly and during every cell division they need to duplicate their genome by DNA replication. The failure to do so results in the cancer cell death. Based on this concept, many chemotherapeutic agents were developed but have limitations such as low efficacy and severe side effects etc. A new cell based assay was developed to find the compounds that effectively block DNA replication either by directly damaging DNA or by inhibiting other cellular mechanisms. Enhanced Level of Genome Instability Gene 1 (ELG1; human ATAD5) protein levels increase in response to various types of DNA damage. Using a luciferase reporter-gene tagged with ATAD5, a cell-based assay [developed by Kyungjae Myung, NHGRI, NIH] was used to measure the induction of ATAD5 in human embryonic kidney cells (HEK293T). So, increase in luciferase activity can be used to identify the compounds that cause genetic stress.
Tox21 Assay Protocol Summary: For genotoxicity screening, 2,000 cells in 5 uL/well were dispensed into white, solid-bottom 1536-well plates using a Multidrop Combi (Thermo Scientific) dispenser. Following transfer of 23 nL compound or DMSO vehicle by a pin tool, the plates were incubated 16 hr at 37C and 5% CO2. 5 ul Amplite (AAT Bioquest, Inc.) was then added to each plate and following 30 min incubation at room temperature, luciferase activity was quantified on a ViewLux CCD-based plate reader.
Potency is the fitted concentration of half-maximal effect.

SMILES	Potency
CC(=O)OCC(=O)[C@H]1CC[C@H]2[C@@H]3CCC4=CC(=O)CC[C@]4(C)[C@H]3CC[C@]12C	inactive
CC(=N\O)/C(C)=N/O	inactive
CCCCCCCCCCCCCCCCBr	inactive
CCCCN(CCCC)CCCOC(=O)c1ccc(N)cc1	inactive
CCc1c2c(nc3ccc(OC(=O)N4CCC(N5CCCCC5)CC4)cc13)-c1cc3c(c(=O)n1C2)COC(=O)[C@]3(O)CC	inactive
Nc1nccs1	inactive
O=C(O)Cc1ccc(-c2ccccc2)cc1	inactive
CCCOc1ccc(S(=O)(=O)N2CCN(CC)CC2)cc1-c1nc2c(CC)n(Cc3ccccn3)nc2c(=O)[nH]1	inactive
CCCCCCCC/C=C\CCCCCCCC(=O)OC	inactive
C[C@@H]1C[C@H]2[C@@H]3CCC4=CC(=O)C=C[C@]4(C)[C@@]3(F)[C@@H](O)C[C@]2(C)[C@H]1C(=O)CO	inactive
CC[C@H](NC(=O)c1cc(F)ccc1NS(=O)(=O)c1cccc2cccnc12)c1ccccc1	inactive
Cc1ccc(S)cc1	inactive
CCc1nn(CCCN2CCN(c3cccc(Cl)c3)CC2)c(=O)n1CCOc1ccccc1	inactive
CC(C)(C)CC(C)(C)c1ccc(OCCO)cc1	inactive
CC1(C)O[C@@H]2C[C@H]3[C@@H]4CCC5=CC(=O)C=C[C@]5(C)[C@H]4[C@@H](O)C[C@]3(C)[C@]2(C(=O)CO)O1	11.9 nM (active)
OCCSc1ccccc1	inactive
CC(=O)[C@H]1CC[C@H]2[C@@H]3C=CC4=CC(=O)CC[C@@]4(C)[C@@H]3CC[C@]12C	inactive
NC(=O)Nc1ccc(Cl)c(Cl)c1	inactive
CC[C@@H]([C@H](C)O)n1ncn(-c2ccc(N3CCN(c4ccc(OC[C@@H]5CO[C@@](Cn6cncn6)(c6ccc(F)cc6F)C5)cc4)CC3)cc2)c1=O	inactive
CC1(C)C(=O)N(Br)C(=O)N1Cl	inactive

SMILES	Potency
C=C(C)C(=O)OCCOC(=O)CC(C)=O	inactive
CCCCC(=O)O[C@]1(C(=O)CO)[C@@H](C)C[C@H]2[C@@H]3CCC4=CC(=O)C=C[C@]4(C)[C@@]3(F)[C@@H](O)C[C@@]21C	inactive
COC(OC)(C(=O)c1ccccc1)c1ccccc1	inactive
O=C(O)c1ccc(CO)o1	inactive
CC#N	inactive
C/C=C/C=C/CCCCCCCO	inactive
CCC1(C)CC(=O)NC1=O (stereo not given)	inactive
Cc1cc(C(=C2C=CC(=Nc3ccc(S(=O)(=O)O)cc3S(=O)(=O)O)C=C2)c2ccc(Nc3ccc(S(=O)(=O)O)cc3)cc2)ccc1N	inactive
CC(=O)Nc1ccccc1C	inactive
CCCCCCCCCCCCCCC[C@H](O)[C@@H](N)CO	inactive
CC(=O)Oc1ccc(C(=C2CCCCC2)c2ccc(OC(C)=O)cc2)cc1	inactive
CSc1ccc(Oc2ccc(S(N)(=O)=O)cc2CN(C)C)cc1C	inactive
CCC(Cc1ccccc1)(C(=O)c1ccc(N2CCOCC2)cc1)N(C)C (stereo not given)	inactive
COc1ccc(C(=O)c2cccc(O)c2)c(OC)c1	inactive
CC1CC(=O)NN=C1c1ccc(NCC(C)(C)NCC(O)COc2cc(Cl)ccc2C#N)cc1 (stereo not given)	inactive
N#C[C@@H]1C[C@@H]2C[C@@H]2N1C(=O)[C@@H](N)C12CC3CC(CC(O)(C3)C1)C2	inactive
CC1=C(C=O)C(C)(C)CCC1	inactive
NC(=O)N(O)[C@@H]1COc2cc(OCc3ccccc3)ccc21	1540 nM (active)
CCCCC1C(=O)N(c2ccccc2)N(c2ccc(O)cc2)C1=O (stereo not given)	inactive
O=C(c1ccc(O)cc1)c1ccc(Cl)cc1	inactive
